# Hits are enriched below; roughly 4.6% of the tested compounds scored in any of these assays.
# hgDAF-12 ag: H. glycines DAF-12 receptor agonists, primary screen, cell-based, luminescence, HEK293, GAL4 fusion, UAS-luciferase. Nuclear hormone receptor DAF-12 (Heterodera glycines), GAL4 fusion. HEK293 GAL4-hgDAF12 UAS-luciferase reporter, agonist luminescence; normalized to butyrate control. activation, % at 6.8 µM. hit rate 1.8% among 370,000;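 active means activation above a cutoff set at the mean of all screened compounds plus 3 SD, cut at about 10% in these data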;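 further: 0% = DMSO wells and 100% = sodium butyrate wells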
# DAX1 inh-1: DAX1 (NR0B1) inhibitors, primary screen, cell-based, HEK293, Gal4-DAX1, luciferase luminescence. Nuclear receptor subfamily 0 group B member 1 (Homo sapiens), P51843. HEK293 Gal4-DAX1 luciferase reporter. inhibition, % at 6.75 µM. hit rate 0.99% among 340,000. AID 504766, 2011;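 active means inhibition above the mean over all tested compounds plus 3 SD, cut at about 4.2% in these data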;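 further: 0% = DAX1-transfected cells with DMSO and 100% = empty-vector control cells with DMSO; inhibition shows as a rise in luminescence from relieved DAX1 repression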
# DAX1 inh-2: DAX1 (NR0B1) inhibitors on StAR promoter, primary screen, cell-based, luminescence, SF-1 (NR5A1), full-length DAX-1; HEK293T StAR-luciferase reporter, SF-1/DAX-1 repression relief; inhibition, % at 6.8 µM; hit rate 1.1% among 370,000;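 active means inhibition above the mean over all tested compounds plus 3 SD, cut at about 3.6% in these data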;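 further: 0% = DAX-1 cells with DMSO and 100% = cells lacking DAX-1 with DMSO; higher inhibition means more luminescence from relief of DAX-1 repression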
# Wee1 degr inh: Wee1 degradation inhibitors, primary screen, cell-based, HeLa, Wee1K328M-luciferase, luminescence; Wee1-like protein kinase (Homo sapiens), P30291; HeLa Luc-Wee1K328M stability; 100% = proteasome inhibitor MG132 effect; reporter increase, % at 5 µM; hit rate 1.2% among 220,000; AID 1321, 2008;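 active means activation above the mean of all tested compounds plus 3 SD, set per screening run, cut at about 8.8% in these data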;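 further: cells exposed to compound for 20 h before luminescence read; 0% = DMSO alone and 100% = MG132 at 30 µM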
# Target sequence (P30291 whole entry K328M): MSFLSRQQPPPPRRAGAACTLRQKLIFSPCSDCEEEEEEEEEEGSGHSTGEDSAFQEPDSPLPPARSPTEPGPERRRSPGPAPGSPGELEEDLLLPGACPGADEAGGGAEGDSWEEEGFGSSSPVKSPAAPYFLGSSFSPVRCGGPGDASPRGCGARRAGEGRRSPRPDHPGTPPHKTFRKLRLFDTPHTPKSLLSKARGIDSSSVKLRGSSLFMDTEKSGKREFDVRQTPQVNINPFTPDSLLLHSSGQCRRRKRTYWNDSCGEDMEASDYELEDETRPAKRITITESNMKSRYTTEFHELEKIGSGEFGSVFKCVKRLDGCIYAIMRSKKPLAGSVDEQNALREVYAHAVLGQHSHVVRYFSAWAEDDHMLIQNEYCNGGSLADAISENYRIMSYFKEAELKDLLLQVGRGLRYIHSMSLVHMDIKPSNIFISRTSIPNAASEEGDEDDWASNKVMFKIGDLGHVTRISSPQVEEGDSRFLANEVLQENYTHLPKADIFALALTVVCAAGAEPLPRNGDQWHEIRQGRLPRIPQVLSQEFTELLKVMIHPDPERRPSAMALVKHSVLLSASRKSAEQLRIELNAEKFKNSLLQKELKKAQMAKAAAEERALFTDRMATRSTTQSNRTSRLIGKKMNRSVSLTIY
# hcDAF12 agonist: H. contortus DAF-12 nuclear receptor activators, primary screen, cell-based, luminescence, HEK293, lit1-tk-luc reporter; AID 652067, 2013; HEK293 hcDAF-12 lit1-tk-luc reporter; 0% DMSO, 100% Δ7-dafachronic acid; hit rate 1.4% among 370,000; activation, % at 6.8 µM;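 active means activation above the mean of all tested compounds plus 3 SD, cut at about 5.5% in these data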;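 further: 100% = response to 3 µM Δ7-dafachronic acid high control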
# ssDAF12 agonist: S. stercoralis DAF-12 nuclear receptor activators, primary screen, cell-based, luminescence, HEK293, GRIP1 co-expression, lit1-tk-luc; Nuclear hormone receptor DAF-12 (Strongyloides stercoralis); HEK293 ssDAF-12/GRIP1 lit1-tk-luc reporter; % of 3 µM dafachronic acid response; activation, % at 6.8 µM; hit rate 1% among 370,000; AID 652126, 2013;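 active means activation above the mean over all tested compounds plus 3 SD, cut at about 0.9% in these data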;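 further: 0% = DMSO-only wells and 100% = 3 µM delta7-dafachronic acid wells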
# LXR ag: LXR agonists, Gal4 luciferase reporter, confirmation, counter-screen for hcDAF-12 agonist project, cell-based, luminescence, HEK293, H. contortus campaign; shares compounds with hcDAF12 agonist; HEK293 Gal4-LXR tk-luc reporter, 24 h; normalized: DMSO 0%, positive control 100%; activation, % at 6.8 µM; 3,400 tested, under 10 active; AID 743027, 2013;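 active means mean percent activation of the reporter above a cutoff set as the average over tested compounds plus their standard deviation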
# hcDAF12 ag: H. contortus DAF-12 receptor agonists, confirmation, cell-based, luminescence, HEK293, lit1-tk-luc, triplicate; shares compounds with hcDAF12 agonist; HEK293 hcDAF-12 lit1-tk-luc reporter; % of Δ7-dafachronic acid response; activation, % at 6.8 µM; hit rate 61% among 3,400; AID 743032, 2013;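 active means mean activation across triplicate tests above the threshold derived from the earlier primary screen, cut at about 5.5% in these data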;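 further: 0% = DMSO only wells and 100% = 3 µM Δ7-dafachronic acid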
# hgDAF12 conf: H. glycines DAF-12 receptor agonists, confirmation, cell-based, luminescence, HEK293, GAL4-LBD fusion | shares compounds with hgDAF-12 ag | activation, % at 6.8 µM | AID 743050, 2013 | hit rate 80% among 3,300 | HEK293 GAL4-hgDAF12 luciferase reporter, agonist mode; percent of butyrate response;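 active means mean activation over triplicate wells above the hit cutoff derived from the earlier primary screen, cut at about 11% in these data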;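 further: 0% = DMSO low control and 100% = 2 mM sodium butyrate high control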
# LXR ag 2: LXR agonists, Gal4 luciferase reporter, confirmation, counter-screen for hgDAF-12 agonist project, cell-based, luminescence, HEK293, H. glycines campaign; shares compounds with hgDAF-12 ag; 24 h; activation, % at 6.8 µM; 3,300 tested, under 10 active;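 active means mean activation of the triplicate above a set limit carried over from the primary screen, none filed active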
# Starred values were filed as active, the others as inactive; . = no result given.
SMILES,hgDAF-12 ag,DAX1 inh-1,DAX1 inh-2,Wee1 degr inh,hcDAF12 agonist,ssDAF12 agonist,LXR ag,hcDAF12 ag,hgDAF12 conf,LXR ag 2
Cn1/c(=N/N=C/c2ccccn2)sc2ccccc21,22.7*,.,3.2,3.2,8.2*,0.9,1.2,7.1*,18.4*,0.7
O=C(NCc1cccs1)c1cc(-c2cccs2)on1,15.3*,0.6,1.0,-0.4,1.9,-0.9,.,.,15.2*,0.4
Nc1c(C(=O)Nc2ccccc2)nnn1-c1ccc2c(c1)OCCO2,14.1*,-1.2,2.5,.,8.8*,1.8*,1.4,8.1*,16.3*,1.0
CCN(CC)CCCn1c2c(c(SCC(=O)Nc3ccccc3Cl)nc1=O)CCC2,0.1,-0.1,2.1,.,1.1,-0.9,.,.,.,.
C=CCN=C1NC(c2ccc(Cl)cc2)C(C(=O)OC)=C(C)N1Cc1cccc(C(F)(F)F)c1 (centres undefined),4.3,.,-0.2,.,-0.8,-1.0,.,.,.,.
COc1ccccc1Cc1c(C2CCCCC2)nc2ccc(Br)cn12,2.4,.,-0.8,.,1.8,-0.2,.,.,.,.
CCOc1ccc(NC(=O)COC(=O)Cn2cnc3ccccc32)cc1,0.6,1.6,0.2,.,-0.2,-0.9,.,.,.,.
O=c1c(-c2ccc(O)cc2)coc2cc(O)cc(O)c12,16.6*,4.2*,2.9,.,2.6,0.2,.,.,9.5,0.4
Oc1ccccc1C1=NN(c2ccccc2)C(c2ccc(F)cc2)C1 (centres undefined),0.0,-0.2,-0.1,.,-0.8,-1.1,.,.,.,.
Cc1ccc(NC(=O)c2ccc(C)cc2)cc1,13.9*,-1.9,2.8,.,7.8*,0.5,1.1,5.7*,21.4*,1.1
Cc1ccc(-c2nc3nc4ccccc4nc3n2Cc2ccco2)cc1,16.2*,1.5,5.1*,-0.5,10.8*,1.4*,1.3,8.8*,13.9*,0.9
Cc1cc(C(=O)OCC(=O)NC(C)c2ccc(F)cc2)c(C)o1 (centres undefined),-1.0,-0.2,-1.0,.,-1.8,-0.7,.,.,.,.
COc1ccc(-c2cc(C(=O)Nc3cccc(C(C)=O)c3)no2)cc1,1.3,2.8,-0.5,1.0,-0.9,-0.1,.,.,.,.
O=C(Nc1ccc(SC(F)F)cc1)c1ccc(F)cc1,13.6*,2.1,3.0,0.2,2.8,-0.1,.,.,13.6*,0.6
Cc1ccc2c(c1)COc1c3ccc(C(=O)NCC4CC4)cc3nn1-2,7.1,-0.7,1.0,.,0.3,-1.7,.,.,.,.
COC(=O)[C@]12C[C@H](CC(=O)NCC3CCCCC3)C(=O)N(Cc3cccc4ccccc34)C1=C[C@H](C(C)C)O[C@@H]2C1CC1,5.2,.,0.1,.,-1.2,-0.5,.,.,.,.
O=C(NCC1CCN(C(=O)C(=O)c2cc3ccccc3o2)CC1)c1cc(C(F)(F)F)cc(C(F)(F)F)c1,2.2,.,0.6,.,-0.3,-0.5,.,.,.,.
COc1ccc(C(C)=O)cc1Cn1c(C)c(C(=O)NCc2cccc(C)c2)sc1=O,-1.9,.,-0.5,.,-2.9,-1.6,.,.,.,.
CCOC(=O)CC[C@@H]1CC[C@]2(CCCN(C(=O)c3ccc4ccccc4n3)C2)O1,0.3,.,0.3,.,0.8,-0.8,.,.,.,.
CCc1cccc(NC(=O)c2cnn(-c3ccccc3)c2C)c1,18.9*,4.2,3.1,.,7.9*,0.1,1.4,3.7,15.9*,0.7
Clc1ccccc1-c1ncc(-c2ccccc2)o1,14.4*,5.2*,2.2,.,9.7*,1.4*,1.2,7.8*,21.2*,1.2
c1ccc(OCc2nc3ccccc3s2)cc1,13.9*,5.8*,3.3,-0.1,8.6*,1.6*,0.9,5.9*,17.9*,1.0
CCOC(=O)c1c(C)oc2c1c(C(c1cccnc1)N1CCCCC1)c(O)c1ccccc12 (centres undefined),14.2*,3.8,2.5,-3.5,10.5*,1.8*,0.7,6.8*,5.3,0.3
O=C(Nc1cccc(Cl)c1Cl)c1csc([C@H]2C[C@H](O)[C@@H](CO)O2)n1,14.7*,.,2.1,.,4.8,0.4,.,.,13.5*,0.6
CC(=O)Nc1ccc2c(c1)C(=O)N(C)[C@H]1CC[C@H](CC(=O)NCc3ccc(F)cc3)O[C@@H]1CO2,-1.4,.,0.0,.,-2.2,-0.7,.,.,.,.
SMILES,hgDAF-12 ag,DAX1 inh-1,DAX1 inh-2,Wee1 degr inh,hcDAF12 agonist,ssDAF12 agonist,LXR ag,hcDAF12 ag,hgDAF12 conf,LXR ag 2
O=C(NCC1CC1)c1ccc2c3n(nc2c1)-c1ccccc1CO3,14.1*,-1.5,3.1,.,4.2,0.7,.,.,17.2*,1.0
C[C@H]1CN([C@@H](C)CO)C(=O)CCCn2cc(nn2)CO[C@@H]1CN(C)S(=O)(=O)c1ccc(Cl)cc1,0.2,1.4,-0.9,.,-2.6,-0.8,.,.,.,.
Cc1ccc(Nc2nc(-c3ccccc3)cs2)nc1,13.3*,-1.3,3.7*,.,19.1*,1.9*,2.1,16.5*,22.7*,1.4
CC1CCN(C(=O)CCc2nnc(-c3ccccc3)o2)CC1,13.8*,0.3,1.4,-2.7,0.9,-0.4,.,.,10.5*,0.2
N/C(=N\OC(=O)c1cc(Br)ccc1Cl)c1ccccn1,21.0*,2.5,3.7*,2.8,15.6*,3.8*,1.4,14.6*,23.1*,0.8
C/C(=N\NC(=O)c1c(Br)c(C)nn1C)c1cccc(NC(=O)c2ccccc2F)c1,-1.3,-0.9,0.4,4.1,-1.1,-1.6,.,.,.,.

# Compound activity deposited in PubChem BioAssay by The Scripps Research Institute Molecular Screening Center.
